This passage reports outcome and AC50 results from PubChem BioAssay (EPA / NIEHS).

The source made the active and inactive calls. The calls were made as follows: active = hit-call score of the fitted dose curve at least 0.9, where 1 is the maximum; inactive = score below 0.9.

Read-out in this experiment: Cytochrome P450 (CYP24A1_1), CYP24A1 (gene 1591)
Put plainly: LTEA_HepaRG_CYP24A1_1: Life Technologies and Expression Analysis (LTEA) Assay for Cytochrome P450 (CYP24A1_1) using HepaRG (AID 2283671). Conditions: mRNA level, 48 h; actives raise or lower the signal. The procedure: LTEA_HepaRG is a cell based, multiplexed-readout assay that uses HepaRG, a human liver cell line, with measurements taken at 48 hours after chemical dosing on a 96-well plate.LTEA_HepaRG_CYP24A1_1 is one of 102 assay component(s) measured in the LTEA HepaRG cell culture assay. It is a marker of NR mediated metabolism.Data from the assay component LTEA_HepaRG_CYP24A1_1 was analyzed into 1 endpoint. This assay endpoint, LTEA_HepaRG_CYP24A1_1, was analyzed with bidirectional fitting relative to DMSO as the negative control and baseline of activity. Using a type of inducible reporter, measures of mRNA induction for gain or loss-of-signal activity can be used to understand regulation of transcription factor activity. To generalize the intended target to other relatable targets, this assay endpoint is annotated to the cyp intended target family, where the subfamily is xenobiotic metabolism.
A total of 1060 chemcials from the ToxCast library were tested in eight-point concentration-response experiments. Cell culture and cytotoxicity assays were conducted at Thermo Fisher Scientific's Custom Services facility (Madison, WI). A single lot of human HepaRG cells (Thermo Fisher Scientific, Frederick, MD) was used for the cell culture experiments. 96-well format collagen type I coated plates of human HepaRG cells were prepared using established methods. Briefly, cryopreserved HepaRG cells were thawed, plated at a density of approximately 100,000 cells/well in HepaRG Thaw, Plate, and General Purpose media (HPRG770, Thermo Fisher Scientific), and incubated for 48 hours. 0.5% DMSO was selected as vehicle control to balance the requisite need of DMSO in HepaRG cultures to maintain differentiation (for example, baseline metabolism, proportions of hepatocytes vs. cholangiocytes), while enabling further hepatic receptor pathway activation (for example, PXR and CAR) in response to chemical exposure. 48 hours after plating, the culture medium was replaced with HepaRG Serum-Free Incudtion Media. Cells were exposed to each test chemical in duplicate and maintained in CO2 incubators for another 48 hours. Chemical plates were thawed to room temperature and 200x concentrations of treatment groups were prepared. 8-point conentration-reponse curves were made with the highest exposure at 100 uM, followed by half-log dilutions, all in 0.5% DMSO. Each test plate contained variouse controls, induction positive controls (1mM phenobarbital), cytotoxicity positive controls ([…] aflatoxin B1), vehicle controls (0.5% DMSO), and total lysis controls (0.5% DMSO). Cell morphology images were taken using an Essen IncuCyte FLR automated microscope, with six 96-well plates imaged in about 24 minutes. Images were captured and exported and JPEG files. Spent culture media was transfered to black-well plates for the LDH assay, and remaining media was sorted at -80 C for later use. Cells were treated with RLT buffer and frozen until shipped for gene expression analysis. Total RNA was isolated from the cell suspension in 75 uL of Buffer RLT (Qiagen, Germantown, MD 20874) by Quintiles/Expression Analysis (Durham, NC) using a custom isolation procedure. Total RNA from each plate well was transferred to a preamplification plate. Fluidigm's 96.96 Dynamic ArrayTM (Fluidigm, Amsterdam, the Netherlands) technology was used for gene expression analyses by quantitative reverse transcription polymerase chain reaction (qRT-PCR, performed by Quintiles/Expression Analysis, Durham, NC)89. Standard TaqManTM Assays (Applied Biosystems/ThermoFisher Scientific, Foster City, CA) were used to assess the expression of 93 genes selected based on their selectivity and sensitivity to important hepatic receptors known to be modulated by environmental chemicals; importance in human hepatocyte functionality; and hepatotoxicity. […]
Turning to `CC(C)COC(=O)c1ccccc1C(=O)OCC(C)C`, the compound was called inactive.
The same measure, in the same setting: as for `CO[C@@H]1[C@H](OC(=O)NC(=O)CCl)CC[C@]2(CO2)[C@H]1[C@@]1(C)O[C@@H]1CC=C(C)C`, the entry is “inactive”.
Still for that read-out and setting: as for `C[C@]12C=CC3=C4CCC(=O)C=C4CC[C@H]3[C@@H]1CC[C@@H]2O`, the entry is “inactive”; as for `CN(C)C(=O)Nc1ccc(Cl)cc1`, “inactive”.
The same measure, in the same setting: as for `CCN(CC)CCO`, the entry is “inactive”.
On to `Cc1ccc([N+](=O)[O-])cc1`, for which the result was inactive.
With `Nc1ccc(Cl)cc1N`, the AC50 (usually the midpoint of the concentration-response curve, whichever way the signal moves) is 30.8 µM (active).
As for `C1=Cc2cccc3cccc1c23`, the compound was classed as inactive.
Regarding `ClC1=C(Cl)C2(Cl)C3C(Cl)C=CC3C1(Cl)C2(Cl)Cl` (stereo not given), the result was inactive.
The same measure, in the same setting: as for `O=[N+]([O-])C(Br)(CO)CO`, the entry is “inactive”.
